The supplement of paper PMC8728848
Only a selection was taken, and the strongest signals are over-represented in it overall.

Columns and labels:
Experiment in all cases: glycan array binding signal (z-score within array); higher = stronger binding
Details in all cases: glycan notation: IUPAC condensed, linker removed
[1] = target: Fuc(a1-2)Gal(b1-3)GlcNAc
Method in brief: (§1)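 Glycan array binding is given as a within-array Z-score, which can be read as non-binding when negative. The arrays, 3228 of them, came from the Consortium for Functional Glycomics database and were retained only where the protein sequence was available. Z-scores were averaged across arrays of the same protein sequence at different concentrations or buffers and across linkers.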

[2] = target: Fuc(a1-2)Gal(b1-3)GlcNAc(b1-2)Man(a1-3)[Fuc(a1-2)Gal(b1-3)GlcNAc(b1-2)Man(a1-6)]Man(b1-4)GlcNAc(b1-4)[Fuc(a1-6)]GlcNAc
Method in brief: as §1

[3] = target: Fuc(a1-2)Gal(b1-4)GlcNAc(b1-2)Man
Method in brief: as §1

[4] = target: Fuc(a1-2)Gal(b1-4)[Fuc(a1-3)]GlcNAc
Method in brief: as §1

[5] = target: Fuc(a1-2)[Gal(a1-3)]Gal(b1-4)GlcNAc(b1-2)Man
Method in brief: as §1

[6] = target: Fuc(a1-2)[GalNAc(a1-4)]Gal(b1-4)GlcNAc
Method in brief: as §1

[7] = target: Gal(a1-3)Gal(b1-4)[Fuc(a1-3)]GlcNAc
Method in brief: as §1

[8] = target: Gal(b1-3)GlcNAc(b1-2)[Gal(b1-3)GlcNAc(b1-6)]Man(a1-6)[Gal(b1-3)GlcNAc(b1-2)Man(a1-3)]Man(b1-4)GlcNAc(b1-4)GlcNAc
Method in brief: as §1

[9] = target: Gal(b1-3)GlcNAc(b1-3)Gal(b1-4)Glc
Method in brief: as §1

[10] = target: Gal(b1-3)GlcNAc(b1-3)GalNAc
Method in brief: as §1

[11] = target: Gal(b1-3)GlcNAc(b1-6)GalNAc
Method in brief: as §1

[12] = target: Gal(b1-3)[Neu5Ac(b2-6)]GalNAc
Method in brief: as §1

[13] = target: Gal(b1-4)GlcNAc(b1-2)Man(a1-3)[Gal(b1-4)GlcNAc(b1-2)Man(a1-6)]Man(b1-4)GlcNAc(b1-4)GlcNAc
Method in brief: as §1

[14] = target: Gal(b1-4)GlcNAc(b1-2)Man(a1-3)[Gal(b1-4)GlcNAc(b1-2)Man(a1-6)]Man(b1-4)GlcNAc(b1-4)[Fuc(a1-6)]GlcNAc
Method in brief: as §1

[15] = target: Gal(b1-4)GlcNAc(b1-2)Man(a1-3)[GlcNAc(b1-2)Man(a1-6)]Man(b1-4)GlcNAc(b1-4)GlcNAc
Method in brief: as §1

[16] = target: Gal(b1-4)GlcNAc(b1-2)Man(a1-3)[GlcNAc(b1-4)][Gal(b1-4)GlcNAc(b1-2)Man(a1-6)]Man(b1-4)GlcNAc(b1-4)GlcNAc
Method in brief: as §1

[17] = target: Gal(b1-4)GlcNAc(b1-2)Man(a1-6)[GlcNAc(b1-2)Man(a1-3)]Man(b1-4)GlcNAc(b1-4)GlcNAc
Method in brief: as §1

[18] = target: Gal(b1-4)GlcNAc(b1-3)Gal(b1-4)GlcNAc(b1-3)Gal(b1-4)GlcNAc(b1-3)Gal(b1-4)GlcNAc(b1-2)Man(a1-3)[Gal(b1-4)GlcNAc(b1-3)Gal(b1-4)GlcNAc(b1-3)Gal(b1-4)GlcNAc(b1-3)Gal(b1-4)GlcNAc(b1-2)Man(a1-6)]Man(b1-4)GlcNAc(b1-4)GlcNAc
Method in brief: as §1

[19] = target: Gal(b1-6)Gal
Method in brief: as §1

[20] = target: Gal3S(b1-4)[Fuc(a1-3)]GlcNAc6S
Method in brief: as §1

[21] = target: GalNAc(b1-3)Gal
Method in brief: as §1

[22] = target: GalNAc3S(b1-4)GlcNAc3S
Method in brief: as §1

[23] = target: GlcNAc(a1-4)Gal(b1-4)GlcNAc(b1-3)Gal(b1-4)GlcNAc(b1-3)Gal(b1-4)GlcNAc
Method in brief: as §1

[24] = target: GlcNAc(b1-2)Man(a1-3)[GlcNAc(b1-2)Man(a1-6)]Man(b1-4)GlcNAc(b1-4)[Fuc(a1-6)]GlcNAc
Method in brief: as §1

B1: PVL (Psathyrella velutina), Q309D1_9AGAR (protein)
chain: MSVVVISQALPVPTRIPGVADLVGFGNGGVYIIRNSLLIQVVKVINNFGYDAGGWRVEKHVRLLADTTGDNQPDVVGFGENGVWISTNNGNNTFVDPPKMVLANFAYAAGGWRVEKHIRFMADLRKTGRADIVGFGDGGIYISRNNGGGQFAPAQLALNNFGYAQGWRLDRHLRFLADVTGDGLLDVVGFGENQVYIARNSGNGTFQPAQAVVNNFCIGAGGWTISAHPRVVADLTGDRKADILGFGVAGVYTSLNNGNGTFGAVNLVLKDFGVNSGWRVEKHVRCVSSLTNKKVGDIIGFGDAGVYVALNNGNGTFGPVKRVIDNFGYNQGWRVDKHPRFVVDLTGDGCADIVGFGENSVWACMNKGDGTFGPIMKLIDDMTVSKGWTLQKTVRYAANLYL
[1]
  glycan array binding signal (z-score): -0.372
[2]
  glycan array binding signal (z-score): -0.362
[3]
  glycan array binding signal (z-score): -0.366
[4]
  glycan array binding signal (z-score): -0.367
[5]
  glycan array binding signal (z-score): -0.372
[6]
  glycan array binding signal (z-score): -0.335
[7]
  glycan array binding signal (z-score): -0.368
[8]
  glycan array binding signal (z-score): -0.349
[9]
  glycan array binding signal (z-score): -0.359
[10]
  glycan array binding signal (z-score): -0.36
[11]
  glycan array binding signal (z-score): -0.364
[12]
  glycan array binding signal (z-score): -0.366
[13]
  glycan array binding signal (z-score): -0.369
[14]
  glycan array binding signal (z-score): -0.555
[15]
  glycan array binding signal (z-score): 0.543
[16]
  glycan array binding signal (z-score): -0.369
[17]
  glycan array binding signal (z-score): 0.45
[18]
  glycan array binding signal (z-score): 0.956
[19]
  glycan array binding signal (z-score): -0.37
[20]
  glycan array binding signal (z-score): -0.344
[21]
  glycan array binding signal (z-score): -0.243
[22]
  glycan array binding signal (z-score): -0.369
[23]
  glycan array binding signal (z-score): 4.19
[24]
  glycan array binding signal (z-score): 0.519
